Compound activity deposited in PubChem BioAssay by The Scripps Research Institute Molecular Screening Center.
GPR151 activ – human GPR151 activation. activation, % at 11.2 µM. PathHunter beta-arrestin GPR151 cells, luminescence. 1% of 650,000 active. AID 1508602. Q8TDV0; in the data active = activation above about 4.9%
Target sequence (Q8TDV0 whole entry, looked up): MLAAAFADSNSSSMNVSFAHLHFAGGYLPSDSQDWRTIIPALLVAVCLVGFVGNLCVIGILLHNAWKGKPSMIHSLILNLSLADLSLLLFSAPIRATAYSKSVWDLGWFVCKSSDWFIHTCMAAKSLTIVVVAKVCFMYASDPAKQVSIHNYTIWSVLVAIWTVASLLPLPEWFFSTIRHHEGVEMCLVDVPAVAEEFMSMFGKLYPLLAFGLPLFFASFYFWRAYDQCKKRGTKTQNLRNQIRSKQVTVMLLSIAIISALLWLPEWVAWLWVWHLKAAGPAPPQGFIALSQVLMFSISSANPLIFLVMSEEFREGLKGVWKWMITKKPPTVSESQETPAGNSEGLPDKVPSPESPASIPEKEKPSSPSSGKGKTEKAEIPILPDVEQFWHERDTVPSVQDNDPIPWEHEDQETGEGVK
FBW7 act – human FBW7 E3 ligase activation, primary screen; AlphaScreen FBW7–phospho-cyclin E peptide binding, activator screen; Q969H0; AID 1259310; normalized activity (activation), % at 26.1 µM; 0.13% of 650,000 active; in the data active = normalized activity above about 1.9%;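 also: purified mutant Fbw7 with reduced substrate affinity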
TEAD-YAP block – TEAD-YAP interaction inhibition; 1.4% of 640,000 active; AID 1259422; HEK-TIYL cells, TEAD-Gal4/YAP UAS-luciferase luminescence; inhibition, % at 9.12 µM; in the data active = inhibition above about 32%
MITF primary – blocks human microphthalmia-associated transcription factor. AlphaScreen MITF homodimerization, bead proximity signal. O75030. 0.91% of 650,000 active. inhibition, % at 2.6 µM; in the data active = inhibition above about 50%
Of the large screens only hits and unclear results are named; the others gave an inactive call. In the library only some 3.5% were active in any assay of this set; here they are far more common.

COc1ccc(C(=O)Nc2nc3c(Cl)cccc3s2)c(OC)c1	TEAD-YAP block 78.0
CS(=O)(=O)c1ccc(-c2ccnc(Nc3ccc(-n4ccnn4)cc3)n2)cc1	none
O=C1NCC2=C1C(c1ccccc1)Nc1ccccc1N2 (stereo unspecified)	none
CCCNc1cc(Nc2ccccn2)nc(N)n1	TEAD-YAP block 34
Cc1ncn(-c2ccc(Nc3ncc4cccc(-c5ccn(C)n5)c4n3)cc2)n1	TEAD-YAP block 62
COc1ccc(-n2c(SCc3cc(=O)n4cc(Cl)ccc4n3)nc3c(sc(=S)n3-c3ccccc3)c2=O)cc1OC	none
O=C(O)c1ccc(CSc2ccccc2)cc1	none
CC1(C)Cc2nc3sc4c(SCC(=O)O)ncnc4c3cc2CO1	TEAD-YAP block 47
CC(=O)Nc1ccnn1C1CCN(Cc2cnc(-c3ccccc3C)nc2)CC1	TEAD-YAP block 41
O=C(CCC1(Cc2ccc(F)cc2)CCC(=O)N1)NC1C2CC3CC1CC(O)(C3)C2 (stereo unspecified)	none
Cc1ccc(-c2ncn(-c3ccc(Nc4nccc(-c5ccc(Cl)nc5)n4)cc3)n2)cn1	none
N#C/C(=C\c1cccc(Oc2ccccc2)c1)c1nc2ccccc2c(=O)[nH]1	none
CCCNc1cc(-c2c(C)nn(C)c2C)nc(N)n1	TEAD-YAP block 40
O=C(c1ccc(O)cc1)N1N=C2CCCCC2C1(O)C(F)(F)F (stereo unspecified)	none
Cc1cc(OCC(=O)NN2CCN(C)CC2)ccc1[N+](=O)[O-]	none
COc1cccc2c1CC(c1nc3ccc(-c4cn[nH]c4)cc3c(=O)[nH]1)CO2 (stereo unspecified)	none
C/C(=N\Nc1ncc(Cl)cc1Cl)c1ccccn1	TEAD-YAP block 81.7
COc1cc(C(=O)N/N=C/c2cccc(OC(=O)N3CCOCC3)c2)cc(OC)c1OC	TEAD-YAP block 58
CC(=O)Nc1cccc(C(=O)OCc2ccc(C(C)(C)C)cc2)c1	none
c1ccc(-c2cc(N3CCCCC3)nc(-c3cccnc3)n2)nc1	none
CCCCNC(=O)CSc1nc2ccccc2c(=O)n1CCN1CCOCC1	none
O=C(O)c1ccc(-c2nc3ccccc3s2)s1	none
CCN(c1ccc(OC)cc1)c1ncnc2nc[nH]c12	TEAD-YAP block 37
Cc1cc2cc3c(cc2c(C)n1)c1ccccc1n3C	TEAD-YAP block 63
COc1ccc(Nc2nc(-c3ccc(F)cc3)cs2)cc1	none
O=C(Nc1nc2ccccc2s1)c1ccccc1Cl	TEAD-YAP block 81.0
Cc1cccc2cc(CN(Cc3nnnn3CC3CCCO3)C3CCCC3)c(=O)[nH]c12 (stereo unspecified)	none
O=C(Nc1ccc2c(c1)Nc1ccccc1CC2)c1ccccc1	none
CC1CCN(C(=O)C2CCN(S(=O)(=O)c3ccc4c(c3)OCC(=O)N4)CC2)CC1	none
O=C(Nc1cc(-c2ccncc2)c[nH]c1=O)C1Cc2c(ccc3ccccc23)O1 (stereo unspecified)	TEAD-YAP block 33
CNC(=O)c1ccccc1Nc1cc(Nc2ccc(C(=O)NC[C@H](O)C(=O)N(C)C)cc2OC)ncc1C(F)(F)F	none
CNC(=O)c1ccccc1Nc1cc(Nc2ccc(-c3cncnc3)cc2)ncc1C(F)(F)F	TEAD-YAP block 32
Cc1sc(NC(=O)/C=C/c2cccc3ccccc23)c(C(N)=O)c1C	none
COc1ccccc1N1C(=O)NC2CC1(C)Oc1ccccc12 (stereo unspecified)	none
O=S(=O)(Nc1cccc(N2CCC(NCCn3ccnc3)CC2)c1)c1ccc(F)cc1	none
Oc1cccc(/C=N/NC(=S)NCCN2CCOCC2)c1O	MITF primary 106
OC[C@@H]1CCCN1c1ccnc2c(-c3ccc(F)cc3)cnn12	TEAD-YAP block 74
Nc1nonc1-c1nc2ccccc2n1CC(=O)Nc1ccccc1F	TEAD-YAP block 54
[O-][n+]1onc2cc(Br)cnc21	MITF primary 61
O=C(CN1Cc2ccccc2OC(c2ccccc2F)C1)NC1CCC(O)CC1 (stereo unspecified)	none
O=C1C(=O)c2ncccc2-c2cccnc21	TEAD-YAP block 75, MITF primary 57
O=C1NC(=S)N/C1=C\C=C\c1ccc([N+](=O)[O-])o1	TEAD-YAP block 89, MITF primary 78
COc1ccc(/C=C/C(=O)Nc2nc(-c3ccc(F)cc3)cs2)cc1OC	TEAD-YAP block 57.2
COc1cccc(-c2nnc3sc(CN4CCCCC4)cn23)c1	TEAD-YAP block 48
CC(=O)Nc1nc(-c2ccc3c(c2)CCN3C(=O)C2CCCCC2)c(C)s1	TEAD-YAP block 77.7
O=C1CC(N2CCCCC2)C(=O)N1c1ccc(Cl)c(F)c1 (stereo unspecified)	none
Nc1cccc(F)c1Nc1ccc2c(cnn2-c2cccc(C(=O)NCCN3CCOCC3)c2)c1	TEAD-YAP block 79
Cc1nc2sccn2c1-c1csc(Nc2ccc(O)cc2)n1	none
O=C(NC1CCCc2ccccc21)c1ccc(Cn2ccnc2)cc1 (stereo unspecified)	none
CCOC(=O)C1CCN(Cc2ccc(F)cc2)CC1	none
O=C(CSc1nnc2ccc(-c3cccnc3)nn12)N1CCCc2ccccc21	FBW7 act 1.9
Nc1ccc(-c2cnn3c(NCc4cccs4)ccnc23)cc1	TEAD-YAP block 71
Cc1cc(C(=O)N/N=C/c2ccc(O)c(O)c2O)c(C)n1-c1ccccc1	none
Clc1ccccc1CSc1nc2ccccc2c2nc(-c3ccccc3)nn12	none
COc1ccc2nc(N3CCN(C(=O)C4CCCN4S(C)(=O)=O)CC3)sc2c1 (stereo unspecified)	none
CCN(CC)S(=O)(=O)c1cc(C(=O)Nc2cccc(O)c2)ccc1Cl	TEAD-YAP block 73.2
CCOC(=O)C(C)Sc1nnc(NC(=O)CCCl)s1 (stereo unspecified)	FBW7 act 3.4
CC1=CC2=NC(=O)/C(=C\c3cc(C)n(-c4cc(C)ccc4C)c3C)C(=N)N2O1	TEAD-YAP block 61
Cc1ccc(-c2cccc3cnc(Nc4ccc(C(=O)NC5CC5)cc4)nc23)cn1	TEAD-YAP block 64
Cc1sc2ncnc(NCCc3ccc4c(c3)OCCO4)c2c1C	TEAD-YAP block 57
CC1=C/C(=C\c2c(O)n(Cc3ccco3)c(=S)[nH]c2=O)C(C)=N1	MITF primary 83.5
CCOC(=O)C1=C(C)NC2=C(C(=O)C(C(=O)OC)C(C)C2)C1c1ccc(OC)cc1 (stereo unspecified)	FBW7 act 2.3
CCn1c(=O)n(CC(=O)Nc2cccc(Cl)c2)c(=O)c2ccccc21	none
Cn1c(Nc2ccccc2Cl)cc(=O)n(C)c1=O	none
O=c1c(Cl)c(Cl)cnn1C12CC3CC(CC(C3)C1)C2	TEAD-YAP block 78
COc1ccc(/C=C2/SC(N)=NC2=O)c(OC)c1	none
